From PubChem
CatS inh: inhibitors of human cathepsin S, biochemical, compound mixtures | inhibition, %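 (tested at 5 µM per compound within 10-compound mixtures)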 | recombinant cathepsin S, AMC dipeptide fluorescence, pooled mixtures | 62,000 tested, 0.06% active; in the data active = inhibition above about 32%, passing the limit was not always enough; inconclusive = no clear call, values can overlap the other calls
CatB inh: human cathepsin B inhibitors, primary screen, biochemical, fluorogenic substrate. 63,000 tested, 0.1% active. P07858. purified cathepsin B, fluorescence. AID 453, 2006. inhibition, %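 (tested at 10 µM)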; in the data active = inhibition above about 21%
CatB mixtures: cathepsin B inhibitors from pooled compounds, primary screen, biochemical, compound mixtures, AMC fluorescence; P07858; Purified cathepsin B, AMC dipeptide fluorescence; inhibition, %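 (ten-compound pools at 5 µM per compound and 50 µM total)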; 62,000 tested, 0.06% active; in the data active = inhibition above about 22%, passing the limit was not always enough; inconclusive = no clear call, values can overlap the other calls
C1s inh: complement C1s protease inhibitors, primary screen, biochemical, 10-compound mixtures; purified C1s, fluorogenic AMC substrate, pooled mixtures; mean inhibition % of two 10-compound mixtures (stronger effect = higher value), % at 5 µM (by protocol); 62,000 tested, 0.16% active; AID 538, 2006;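 active = inhibition above 20% in each of the two 10-compound mixture wells holding the compound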
CatG inh: human cathepsin G inhibitors, primary screen, biochemical, pooled compound mixtures, AMC fluorescence; inhibition, % at 5 µM (by protocol); P08311; AID 581, 2007; 62,000 tested, 0.2% active; purified enzyme, AMC-tetrapeptide fluorescence;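 active = inhibition above 20% in each of the two mixture wells holding the compound; inactive = inhibition of 20% or less in either well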
CatL inh: inhibitors of human cathepsin L, biochemical; purified cathepsin L, fluorogenic substrate, fluorescence; inhibition, %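 (tested at 10 µM)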; 58,000 tested, 0.17% active; in the data active = inhibition above about 45%
Target sequence (P07711 114-288 limits assumed): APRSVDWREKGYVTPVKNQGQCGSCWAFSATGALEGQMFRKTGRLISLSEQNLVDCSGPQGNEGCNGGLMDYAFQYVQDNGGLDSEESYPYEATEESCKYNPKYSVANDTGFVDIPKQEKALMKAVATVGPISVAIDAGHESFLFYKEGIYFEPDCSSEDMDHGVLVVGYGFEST
Target sequence (P07711 292-333 limits assumed): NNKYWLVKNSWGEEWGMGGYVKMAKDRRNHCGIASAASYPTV
Hits are given with their value; 0 = inactive; ? = inconclusive; - = no result given. Most compounds without a hit are left out; they make up all but 0.54% or so of the library.

SMILES	CatS inh	CatB inh	CatB mixtures	C1s inh	CatG inh	CatL inh
CCN1CCc2c(sc(N)c2C#N)C1	0	0	0	0	0	0
O=C(NCCN1CCOCC1)c1noc2c1CCc1ccccc1-2	0	0	0	0	90	0
COc1ccccc1-c1cc(C(=O)NC(C)C)no1	0	0	0	0	0	0
Cc1ccc2c(C(=O)CN3CCCCC3CCO)c(C)[nH]c2c1 (stereo not drawn)	0	0	29.5	0	0	0
CCOc1ccc(NS(=O)(=O)c2ccc(OCC(=O)N3CCCC3)cc2)cc1	0	0	0	0	0	0
CC(=O)NC(=O)NC1OC(=O)C(Cl)=C1Cl (stereo not drawn)	0	21	?	0	0	0
CC(=O)OC1(C(F)(F)F)Oc2ccccc2NC1=O (stereo not drawn)	0	74.7	60.7	0	0	85.2
COc1cccc(NC(=O)Cc2ccccc2)c1	0	0	0	0	0	0
O=C(CC1Oc2ccccc2NC1=O)NC1CC1 (stereo not drawn)	0	0	0	0	0	-
COC(=O)c1sc(N2C(=O)C(O)=C(C(=O)c3ccc(C)o3)C2c2ccc(F)cc2)nc1C (stereo not drawn)	0	0	0	0	59	0
CCOC(=O)C1CCN(CCC(=O)Nc2cccc(Cl)c2)CC1	0	0	0	0	0	0
CCN(CC)c1ccc(/C=N/n2c(=S)[nH]nc(C)c2=O)cc1	0	0	0	0	0	104.2
O=C(Cc1ccc(-c2ccccc2)cc1)NCCN1CCOCC1	0	0	0	24	0	0
CCOC(=O)N1CCC(Nc2c(NCCCN(CC)c3cccc(C)c3)c(=O)c2=O)CC1	0	0	0	0	0	-
O=C1CC(c2ccco2)Cc2nc(N3CCc4ccccc4C3)ncc21 (stereo not drawn)	0	21.2	0	0	0	0
CC(=O)NCC(=O)OCN1C(=O)c2ccccc2C1=O	-	0	-	-	-	0
O=C(NCc1cccs1)c1cc(-c2cccs2)on1	0	0	0	0	34.0	0
CCn1c(C)nc2cc(C(=O)OCCC(F)(F)F)ccc21	0	0	0	0	0	0
CC(=O)Nc1ccc(C(=O)Nc2ccc3c(c2)OCO3)cc1	0	0	0	0	0	0
CSc1nnc(-c2ccc(S(=O)(=O)N3CCCC3)cc2)n1C	0	0	0	0	0	0
COC(=O)c1ccc2c(c1)N(Cc1nc(-c3ccc(Cl)cc3)oc1C)C(=O)C1CCCN21 (stereo not drawn)	0	0	0	0	0	0
CCCCc1[nH]nc2c1C1(C(=O)N(CC)c3ccccc31)C(C#N)=C(N)O2 (stereo not drawn)	0	25.1	0	0	0	0
Cc1ccc(Cn2c(-c3nonc3N)nc3ccccc32)cc1	0	21.8	0	0	0	0
CCCCOc1ccccc1NC(=O)Cn1c(-c2nonc2N)nc2ccccc21	0	53.7	0	0	0	60.0
CCS(=O)(=O)c1ccc(NC(=O)c2ccccc2Cl)c(O)c1	0	0	0	0	0	0
SMILES	CatS inh	CatB inh	CatB mixtures	C1s inh	CatG inh	CatL inh
COc1ccccc1NC(=O)CCC(=O)O	-	33	0	0	0	0
CN(CC1CCCO1)S(=O)(=O)c1ccc(C(=O)Nc2nc3cc4c(cc3s2)OCO4)cc1 (stereo not drawn)	0	0	0	0	0	-
O=C(c1csc2ccccc12)n1cccn1	0	0	0	50	52	0
CN(C)c1nc(-c2ccccc2)c2cnn(Cc3ccccc3)c2n1	0	0	0	0	0	-
CC(=O)Nc1ccc(S(=O)(=O)N2CCSC2C(=O)O)cc1 (stereo not drawn)	0	0	0	0	0	0
CCn1c(-c2ccc3[nH]c(C)c(C)c3c2)n[nH]c1=S	0	0	0	0	0	0
COc1ccc2c(c1)CCc1c(C(=O)Nc3ccn(Cc4ccc(C)cc4)n3)noc1-2	0	0	0	0	94	0
CC1CN(S(=O)(=O)c2ccc(C(=O)Nc3sc4c(c3C(N)=O)CCN(C)C4)cc2)CC(C)O1 (stereo not drawn)	0	0	0	0	0	0
CC1CCN(S(=O)(=O)c2cccc(C(=O)NCc3cccs3)c2)CC1	0	0	0	23.5	0	0
COc1ccc2c(c1)CCc1c(C(=O)Nc3cc(C)n(Cc4ccc(Cl)cc4)n3)noc1-2	0	0	0	0	66	0
